Compound activity as filed in PubChem BioAssay.
BoNT F protease – BoNT/F light chain protease inhibitors, primary screen, biochemical, flow cytometry, MLPCN library. Multiplex microsphere protease cleavage assay. inhibition, % at 10 µM. hit rate 0.22% among 360,000; in the data active = inhibition above about 35%, passing the limit was not always enough; inconclusive = no clear call, values can overlap the other calls; note: plate controls were buffer without enzyme for full effect and enzyme alone for no effect
Bead autofluor – compound fluorescence in toxin protease inhibitor counterscreen. compound autofluorescence counterscreen, microsphere flow cytometry; hits give high values. fluorescence intensity (concentration not given with the values). AID 624483. hit rate 3.1% among 360,000; in the data active = fluorescence intensity above about 16000; inconclusive = no clear call, values can overlap the other calls
BoNT-A LC inh2 – BoNT/A light chain protease inhibitors, primary screen, biochemical, flow cytometry, MLPCN library; Botulinum neurotoxin type A light chain protease (Clostridium botulinum A str. ATCC 3502); multiplex microsphere protease substrate cleavage; inhibition, % at 10 µM; hit rate 0.17% among 360,000; AID 588499, 2011; note: plate controls were buffer without enzyme for full effect and enzyme alone for no effect
TcdB inh – TcdB glycohydrolase inhibitors, primary screen, biochemical, single point, plate reader; Toxin B (Clostridioides difficile), P18177; TcdB glycohydrolase enzymatic assay; hit rate 0.24% among 350,000; inhibition, % at 9.99 µM; in the data active = inhibition above about 10%
Anthrax LF prot – Bacillus anthracis LF protease inhibitors, primary screen, biochemical, multiplex microsphere, MLPCN library | Lethal factor (Bacillus anthracis), P15917 | multiplex microsphere protease cleavage assay | inhibition, % at 10 µM | hit rate 0.12% among 360,000 | AID 588501, 2011; note: plate controls were buffer without enzyme for full effect and enzyme alone for no effect
* = called active by the depositor; ? = inconclusive; . = no result given. Only a selection was taken, and hits are over-represented in it overall. Cut-off read from the data, not from the text of the source, unless noted: active = inhibition above about 30%; inconclusive = no clear call, values can overlap the other calls; inactive = below that.

SMILES | BoNT F protease | Bead autofluor | BoNT-A LC inh2 | TcdB inh | Anthrax LF prot
COc1ccc(S(=O)(=O)N(CCc2ccccc2)CC(=O)NCCCO)cc1 | -18 | 9981 | -2 | . | -1
CN(CC(=O)Nc1cccnc1)S(=O)(=O)c1cc(Cl)ccc1Cl | -7 | 25881* | ? | 0 | -3
COc1ccccc1NC(=O)Cc1noc(CSc2nnc(C)s2)n1 | -1 | 22803* | 0 | . | -1
CCNC(=O)c1cc(Br)ccc1Cl | 0 | 16959* | -2 | . | -1
COc1ccc(C(=O)Nc2cc(C(C)=O)c(C)oc2=O)cc1 | 0 | 4373 | 0 | 1 | -14
CCOC(=O)C1CCN(Cc2ccc(C(=O)OC)cc2)CC1 | -3 | 23791* | -1 | 1 | -2
Cc1oc(-c2ccc(Cl)cc2)cc1-c1nn2c(-c3ccoc3C)nnc2s1 | 3 | 23295* | -2 | . | -5
CO[C@@H]1CN(C)C(=O)c2cc(NC(=O)c3ccccc3F)ccc2OC[C@H](C)N(CC2CCOCC2)C[C@@H]1C | . | . | . | 3 | .
CCC(CO)Nc1ccc([N+](=O)[O-])c2cccnc12 (stereo unspecified) | -5 | 22808* | -2 | . | 0
CCCc1cn(CC[C@H]2CC[C@H](NC(=O)C3CCC3)[C@@H](CO)O2)nn1 | . | . | . | 0 | .
CCCCN(CCCC)CC1OCc2ccccc2CO1 | -1 | 20889* | -1 | . | 2
O=C(OCc1ccccc1)C1CCCN1C(=O)c1ccccc1[N+](=O)[O-] (stereo unspecified) | 1 | 20292* | ? | . | -1
CCOC(=O)C1=C(N)OC2=C(C(=O)CC(C)(C)C2)C1c1ccccc1OCC#N (stereo unspecified) | 2 | 20405* | 1 | . | 1
COc1ccc(OC)c(-n2c(O)c(C=NCc3ccc4c(c3)OCO4)c(=O)[nH]c2=O)c1 | -3 | 16727* | -1 | . | -1
CSc1ccccc1NC(=O)C1=CC(c2ccc(C)cc2)=NS(=O)(=O)N1C | -6 | 5820 | 0 | 29* | -2
CCCNC(=O)N(C)C[C@H]1Oc2ncc(C#CC3CC3)cc2C(=O)N([C@@H](C)CO)C[C@H]1C | . | . | . | 0 | .
Cc1ccc(NC(=O)CSc2nc3ccccc3c3nc4ccccc4n23)cc1 | 1 | 19179* | 0 | . | 0
O=C(CSc1nnc(CNC(=O)c2ccccc2)o1)c1ccc(Cl)cc1 | -10 | 5299 | -1 | -1 | -2
Cc1cc2c(n1-c1ccc(Br)cc1)CC(C)(C)CC2=O | 0 | 16349* | 0 | . | -2
C[C@@H]1CN([C@H](C)CO)C(=O)c2cc(C3=CCCC3)cnc2O[C@@H]1CN(C)Cc1cccnc1 | . | . | . | -1 | .
O=C(Nc1nccs1)Oc1ccccc1 | 2 | 20333* | ? | . | -7
C[C@@H]1CN([C@@H](C)CO)C(=O)c2cc(NS(=O)(=O)c3cn(C)cn3)ccc2O[C@@H](C)CCCCO[C@@H]1CN(C)C(=O)Nc1ccccc1 | . | . | . | 0 | .
COc1cccc(NC(=O)N2C[C@H](O)COC[C@H]3O[C@H](CC(=O)NC4CCC4)CC[C@@H]32)c1 | . | . | . | -8 | .
Cc1ccccc1OCc1nc2ccccc2[nH]1 | -7 | 4674 | -2 | 1 | -8
COCc1[nH]nc2c1C(c1ccnc3ccccc13)C(C#N)=C(N)O2 (stereo unspecified) | 0 | 16149* | 0 | . | -3
SMILES | BoNT F protease | Bead autofluor | BoNT-A LC inh2 | TcdB inh | Anthrax LF prot
CCCc1cn(CC[C@H]2CC[C@@H](NC(=O)Nc3ccccc3F)[C@H](CO)O2)nn1 | . | . | . | 0 | .
C[C@@H]1CN([C@@H](C)CO)C(=O)c2cc(-c3cccnc3)cnc2O[C@@H]1CN(C)C(=O)Nc1ccc(C(F)(F)F)cc1 | . | . | . | 3 | .
COc1ccc(NC(=O)CC(Cc2ccccc2)C(=O)O)cc1 (stereo unspecified) | 0 | 22709* | 0 | . | -3
CCOC(=O)N1CCN(C(=O)c2cccn3c(=O)c4cc(Cl)ccc4nc23)CC1 | 5 | 7547 | 1 | . | -2
CC(=O)N1CC(=O)N2[C@@H](CO)[C@@H](c3ccc(C#Cc4cccnc4)cc3)[C@@H]2C1 | . | . | . | 1 | .
CCOC(=O)c1ccc(NC(=O)Nc2ccc3c4c(cccc24)C(=O)N3CC)cc1 | -2 | 21257* | -2 | 1 | 0
COc1cc(NC(=O)c2ccco2)c(OC)cc1NC(=O)CCC(=O)Nc1cc(C)ccc1C | 1 | 20046* | 0 | . | -1
COc1ccccc1C#Cc1cnc2c(c1)C(=O)N([C@H](C)CO)C[C@H](C)[C@@H](CN(C)C(=O)CN(C)C)O2 | . | . | . | 0 | .
N#CC/C(N)=N/Nc1nc2ccccc2nc1Cc1ccccc1 | -50 | 2387 | 2 | 0 | 31*
